Assay results reported in paper PMC4336329 (PLoS ONE, 2015).
Among all 310,000 compounds or so, about 14,000 (4.5%) showed an effect of 50% or more. Effects have a minus sign here. This is one part of a sample in which strong results are shown more often than they occur.

Biological target: human ether-à-go-go-related gene (hERG) potassium channel (human, UniProt Q12809)
Assay: primary screen, population patch clamp on CHO cells stably expressing hERG; higher = less effect of the substance
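Also: peak tail current of the secondary pulse compared with the same well before compound.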

human ether-à-go-go-related gene (hERG) potassium channel, sequence (Q12809 whole entry, looked up): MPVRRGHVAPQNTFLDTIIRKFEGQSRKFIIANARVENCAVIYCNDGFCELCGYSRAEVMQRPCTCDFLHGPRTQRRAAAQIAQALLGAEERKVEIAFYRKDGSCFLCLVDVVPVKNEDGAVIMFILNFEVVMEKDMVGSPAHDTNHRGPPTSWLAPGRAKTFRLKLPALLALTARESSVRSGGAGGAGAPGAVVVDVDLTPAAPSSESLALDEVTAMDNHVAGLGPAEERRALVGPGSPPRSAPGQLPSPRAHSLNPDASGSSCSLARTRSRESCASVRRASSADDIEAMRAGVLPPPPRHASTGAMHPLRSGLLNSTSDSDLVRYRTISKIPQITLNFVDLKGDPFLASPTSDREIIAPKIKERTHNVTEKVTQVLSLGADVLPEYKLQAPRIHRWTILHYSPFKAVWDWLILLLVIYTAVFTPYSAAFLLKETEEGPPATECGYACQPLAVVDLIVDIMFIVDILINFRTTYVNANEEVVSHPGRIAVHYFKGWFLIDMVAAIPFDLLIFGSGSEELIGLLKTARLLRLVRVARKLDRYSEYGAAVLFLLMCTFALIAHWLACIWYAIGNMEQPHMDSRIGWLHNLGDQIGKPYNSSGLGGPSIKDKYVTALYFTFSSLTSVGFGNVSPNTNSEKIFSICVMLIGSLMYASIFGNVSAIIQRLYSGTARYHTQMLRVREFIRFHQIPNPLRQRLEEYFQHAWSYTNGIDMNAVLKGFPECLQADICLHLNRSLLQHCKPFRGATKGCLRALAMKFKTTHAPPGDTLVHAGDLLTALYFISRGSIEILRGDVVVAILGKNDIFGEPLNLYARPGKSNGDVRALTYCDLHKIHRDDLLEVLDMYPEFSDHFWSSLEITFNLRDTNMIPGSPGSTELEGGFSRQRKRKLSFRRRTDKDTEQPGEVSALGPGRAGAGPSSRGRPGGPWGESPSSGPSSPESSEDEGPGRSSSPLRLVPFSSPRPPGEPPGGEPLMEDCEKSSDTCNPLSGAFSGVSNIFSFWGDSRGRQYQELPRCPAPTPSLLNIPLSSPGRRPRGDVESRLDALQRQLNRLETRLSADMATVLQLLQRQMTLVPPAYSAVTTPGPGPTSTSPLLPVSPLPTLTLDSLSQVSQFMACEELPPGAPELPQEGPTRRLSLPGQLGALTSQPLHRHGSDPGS

Structure (SMILES)	hERG current change (%, negative = inhibition) at 10uM
Cc1ccc(NC(=O)Nc2nnc(Cc3ccc(F)cc3)s2)cc1	14%
CCOC(=O)c1cc2c(=O)n3ccccc3nc2n(C)c1=NC(=O)c1c(-c2c(F)cccc2Cl)noc1C	14%
CCOC(=O)c1c(NC(=O)c2ccco2)sc2c1CCCC2	4.29%
COc1ccccc1Nc1nc(N)nc(CN2CCC(C)CC2)n1	-67.5%
O=C(NCCN1CCOCC1)c1cccc(S(=O)(=O)N(Cc2ccccc2)c2ccccc2)c1	-19.3%
COC(=O)N/N=C\c1cc(Br)ccc1OCc1ccccc1	-6.55%
CC(C)(O)C#Cc1ccc(C(=O)N2CCN(c3ccc(Cl)cc3)CC2)cc1	-9.19%
COCCn1c(C(C)C)nc2ccccc21	4.45%
CC(C)c1ccc(OCc2nc(-c3ccccn3)no2)c(Br)c1	-10.6%
Cn1c(O)c(/C=C2\C=NN=C2c2ccccc2)sc1=S	0.793%
CCn1c(SCC(=O)N2CCc3ccccc32)nnc1-c1c[nH]c2ccccc12	11.8%
COc1cc(-c2c(-c3cc(OC)c(OC)c(OC)c3)noc2C)ccc1F	13.6%
O=C(c1ccc(Br)s1)N1CCCC1	-5.86%
Cc1ccc(-n2c(C)c([N+](=O)[O-])c3ccc(O)c(CN(C)C)c32)cc1	-23.6%
COC(=O)c1ccc(CSc2nnc3n(Cc4ccccc4OC)c(=O)c4ccccc4n23)o1	-19.3%
Cc1cccc(Nc2nc(N)nc(CN3CCN(c4ccccc4)CC3)n2)c1	-54.5%
COc1cc(C(=O)Nc2nc3ccccc3[nH]2)ccc1OC(F)F	18%
CN(C)CCN(C(=O)CCS(=O)(=O)c1ccccc1)c1nc2cc3c(cc2s1)OCO3.Cl	7.43%
O=C(Nc1nnc(-c2ccccc2)o1)c1cc(-c2cccs2)nc2ccccc12	2.29%
CN(C(=O)CSc1nnc(C2CC2)n1C1CC1)C1(C#N)CCCCC1	-5.85%
c1ccc(CSc2ccc(-c3cccnc3)nn2)cc1	-13.7%
CC(=O)Nc1cc2c(cc1Br)OCCO2	21.5%
Cl.N=c1sccn1CC(=O)Nc1ccc(Cl)c(S(=O)(=O)N2CCOCC2)c1	-50.4%
Cc1cccc(C(=O)NNC(=O)CCC(=O)Nc2cccc(Cl)c2C)c1	9.03%
CCOC(=O)C1CCCN(C2CCN(Cc3nc(Cc4ccccc4)no3)CC2)C1 (stereo not shown)	-60.3%
